A selection: hits, their analogues and other compounds. The true share with any hit is near 0.9%.
AddAB inh – less growth of phage-infected E. coli with AddAB | E. coli expressing H. pylori AddAB, absorbance growth | inhibition, % at 11.9 µM | 0.29% of 330,000 active | AID 435030; in the data active = inhibition above about 12%;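 also: 0% = vehicle wells of infected cells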
Calb FLC – C. albicans growth modulation with fluconazole; C. albicans CaCi-2 (fluconazole-resistant clinical isolate) + fluconazole, Alamar Blue growth, 48 h; 0.57% of 300,000 active; AID 1979; growth inhibition, % (no concentration beside the values);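 active = growth inhibition above about 58% in most replicates, limit read from the data, passing the limit was not always enough; inconclusive = exactly half the replicates above a set limit; inactive = most replicates below a set limit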;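 also: all wells also contain fluconazole at 8 µg/ml as a sub-toxic cotreatment; 0% = median of DMSO wells and 100% = median of geldanamycin control wells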
E coli growth-1 – E. coli growth inhibition | 0.21% of 330,000 active | AID 1053175 | OD600 absorbance (no concentration beside the values) | Escherichia coli growth, OD600, 23 h; active compounds read low;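 active = OD600 absorbance below the run mean of sample wells minus 3.6 SD, in any replicate, cut at about 0.56 in these data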
phage Ecoli inh – E. coli growth loss with phage present; growth absorbance; inhibition, % at 11.9 µM; 0.26% of 360,000 active; AID 651602; in the data active = inhibition above about 11%
E coli growth-2 – counter-screen for AddAB inhibitors: E. coli growth inhibition; E. coli V3065 growth, OD600 absorbance, 18 h; inhibition, % at 11.9 µM; 0.27% of 330,000 active;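 active = inhibition above the campaign's mean inhibition across all tested compounds plus 3 SD, cut at about 9.9% in these data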;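 also: uninfected addAB+ strain grown without phage in ampicillin broth; 0% = DMSO wells and 100% = ciprofloxacin 0.95 µg/ml wells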
Tat export inh – inhibitors of E. coli Tat protein transport. E. coli MC4100 TorA-mCherry Tat export, fluorescence. inhibition, % at 10 µM. 0.036% of 340,000 active. AID 488895;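 active = mean replicate inhibition at least 50% and at least half of replicates individually reaching 50%; inconclusive = only one of the two criteria met; inactive = neither criterion met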;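 also: exported cargo escapes ClpAP degradation while cytoplasmic cargo is degraded and loses fluorescence; 0% = median of neutral control wells and 100% = median of NaSCN control wells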
RecBCD conf – growth loss of phage-infected V66 E. coli, RecBCD confirmation screen. inhibition, % at 11.9 µM. AID 651982. shares compounds with phage Ecoli inh. 45% of 890 active. E. coli V66 + T4 2- phage, growth OD;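 active = mean inhibition over triplicates exceeding the hit threshold derived in the original primary screen, cut at about 11% in these data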
Ecoli viability – inhibits E. coli viability, flagging RecBCD hits as nonselective | absorbance (OD) growth | inhibition, % at 11.9 µM | AID 651983 | 29% of 890 active | shares compounds with phage Ecoli inh; in the data active = inhibition above about 20%;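 also: E. coli strain V66 grown with compound alone and no phage infection; 0% = bacteria with DMSO vehicle only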
AddAB phage OD – growth loss of phage-infected AddAB E. coli, RecBCD counter-screen; shares compounds with phage Ecoli inh; E. coli expressing H. pylori AddAB + T4 phage, OD growth; gene 2 mutant T4, recBCD-deleted host; inhibition, % at 11.9 µM; 45% of 890 active; AID 651984;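 active = mean inhibition above the solvent-only control wells' mean plus 3 SD, cut at about 22% in these data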;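 also: higher means less bacterial growth from phage killing when AddAB is blocked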
An asterisk follows results filed as active; ? = inconclusive; nt = no result given; ! = not active in a repeat.

SMILES	AddAB inh	Calb FLC	E coli growth-1	phage Ecoli inh	E coli growth-2	Tat export inh	RecBCD conf	Ecoli viability	AddAB phage OD
CCOC(=O)CC(=O)NN=Cc1c(N)n(C)c(=O)n(C)c1=O	nt	nt	0.7	nt	nt	nt	nt	nt	nt
Cc1nnc(SCC2=C(C(=O)O)N3C(=O)C(NC(=O)C(C)n4nc(C(F)(F)F)cc4C)C3SC2)s1 (stereo not drawn)	1.7	10.4	0.668	4.0	2.4	1.0	nt	nt	nt
O=C(Nc1ccncc1)c1ccc2ncsc2c1	1.4	1.7	0.666	5.2	2.1	5.7	nt	nt	nt
CC(=O)NC(c1ccco1)c1cc(F)c2cccnc2c1O (stereo not drawn)	-2.0	nt	0.685	1.2	0.8	-2.0	nt	nt	nt
O=C(NC(Nc1nc2ccc([N+](=O)[O-])cc2s1)(C(F)(F)F)C(F)(F)F)c1ccccc1Cl	14.4*	64.5	0.587	14.8*	11.2*	-1.9	8.1	10.8	6.3
CC(CC(=O)Nc1ccc(Cl)c(Cl)c1)=NNC(N)=S	nt	nt	0.715	nt	nt	nt	nt	nt	nt
COc1cc(OC)c(C(=O)NN=Cc2ccoc2)cc1OC	nt	nt	0.644	nt	nt	nt	nt	nt	nt
CCCCC(=O)NC(c1ccc(OC)c(OC)c1)c1c(O)ccc2ccccc12 (stereo not drawn)	1.3	15.9	0.653	nt	-1.2	4.2	nt	nt	nt
CCN1/C(=C/c2ccc3cc(C)ccc3[n+]2CC)Sc2cc(C)c(C)cc21	nt	nt	0.25*	12.0*	nt	-8.3	9.7	9.1	26.7*
Oc1c(I)cc(I)c2cccnc12	-1.1	nt	0.426*	22.6*	0.5	-3.8	26.4*	29.8*	24.7*
O=C(N/N=C/c1ccc([N+](=O)[O-])o1)c1ccc2c(c1)OCO2	nt	29.2	nt	11.1*	nt	-15.4	12.3*	12.3	102.5*
O=C(NN=Cc1ccncc1)c1nc(-c2ccccc2)n2c1CCCCC2	nt	nt	0.666	nt	nt	nt	nt	nt	nt
Nc1nc(Cl)nc2c1ncn2C1CCC(CO)O1 (stereo not drawn)	nt	nt	nt	2.7	nt	nt	nt	nt	nt
CCCOc1ccc(C=NNC(=O)C(=O)Nc2ccccn2)cc1	nt	nt	0.681	nt	nt	nt	nt	nt	nt
CCn1cc(C(=O)O)c(=O)c2cc(F)c(N3CCNCC3)nc21	nt	nt	0.0595*	102.5*	nt	62.4*	102.3*	102.9*	102.1*
O=C(O)c1c[nH]c2c([N+](=O)[O-])cccc2c1=O	nt	nt	0.534	11.1*	nt	-20.6	7.0	7.0	18.6
CC1(C)S[C@@H]2[C@H](NC(=O)[C@H](N)c3ccccc3)C(=O)N2[C@H]1C(=O)OC1OC(=O)c2ccccc21 (stereo partly drawn)	-1.4	nt	nt	21.4*	0.8	-12.6	29.5*	53.0*	14.6
CCOc1ccc(C=NNc2nc(N3CCCC3)nc(N3CCCC3)n2)cc1OC	nt	nt	0.638	nt	nt	nt	nt	nt	nt
Brc1csc(C=NNc2nc3ccccc3s2)c1	nt	nt	0.682	nt	nt	nt	nt	nt	nt
CC(C)CCNC(=S)Nc1ccc([N+](=O)[O-])cc1	7.1	-45.9	0.574	7.1	6.7	-4.1	nt	nt	nt
Cc1ccc(NC(=S)NC(NC(=O)c2ccco2)C(Cl)(Cl)Cl)cc1 (stereo not drawn)	11.7	-2.8	0.61	14.3*	11.2*	1.6	9.0	11.5	14.4
c1nc(SSc2ncnc3nc[nH]c23)c2[nH]cnc2n1	nt	nt	nt	24.2*	nt	-20.2	58.0*	57.8*	75.0*
S=C(NCC1CCCCC1)Nc1ccc(Oc2ccccc2)cc1	2.8	-81.7	0.686	7.6	3.2	-9.9	nt	nt	nt
Oc1ccc(C=NNC(=S)Nc2cccnc2)nc1	nt	nt	nt	21.3*	nt	1.3	18.7*	21.4*	36.2*
Cc1ccc(C(O)(C(=O)NNc2ccc3ccccc3n2)c2ccc(C)cc2)cc1	10.2	1.0	0.694	13.1*!	10.7*!	-1.9	4.0	7.7	4.5
SMILES	AddAB inh	Calb FLC	E coli growth-1	phage Ecoli inh	E coli growth-2	Tat export inh	RecBCD conf	Ecoli viability	AddAB phage OD
O=C(CNCc1ccccc1Cl)Nc1cc(S(=O)(=O)N2CCOCC2)ccc1Cl	-0.5	nt	0.631	-0.8	0.5	1.5	nt	nt	nt
CC(=NNc1cc(C)c2cc(C)ccc2n1)c1ccccn1	nt	nt	nt	16.9*	nt	nt	1.0	0.8	2.5
O=C(CC1CC=CCCCCC(=O)OCC2CCCN2C1=O)NC(CO)Cc1ccccc1 (stereo not drawn)	nt	nt	0.7	nt	nt	nt	nt	nt	nt
CN1CCN(C(=O)/C=C/c2ccc([N+](=O)[O-])o2)CC1	nt	-2.0	0.427*	17.4*	nt	3.9	12.4*	13.3	81.9*
S=C(NN=C(c1ccccc1)c1ccccn1)N(Cc1ccccn1)Cc1ccccn1	nt	nt	nt	15.2*	nt	-8.0	6.3	8.3	9.4
CCOc1ccc(/C=C/C(=O)c2cc(Br)ccc(=O)c2O)cc1	12.9*	nt	0.693	15.7*	9.4	1.1	6.6	9.8	2.9
Cc1ccc2c(Cl)cc(Cl)c(O)c2n1	nt	nt	0.0635*	13.3*	nt	?	6.8	8.9	8.3
O=C(O)c1ccc(S(=O)(=O)/N=C2\C=C(Nc3ccccc3F)C(=O)c3ccccc32)cc1	9.3	-6.5	0.618	12.6*	2.5	-13.3	5.4	6.3	11.8
Cc1ccc(S(=O)(=O)N2CCOCC2)cc1NC(=O)CNCc1ccc(Cl)cc1Cl	1.3	nt	0.705	12.0*	-0.8	-4.0	1.0	1.1	4.7
Cc1ccc(C(=O)CC(=O)COc2ccc(Cl)cc2C)cc1	-3.8	7.3	0.644	12.4*	-3.7	0.1	7.0	8.6	4.6
Oc1c(Cl)cc(Cl)c2cccnc12	nt	?	0.071*	42.6*	nt	4.8	55.1*	62.2*	50.7*
Oc1ccc(Cl)cc1Sc1cc(Cl)ccc1O	nt	nt	nt	12.1*	nt	-5.0	9.4	13.5	9.4
O=C(NN=Cc1cc2c(cc1Br)OCO2)C1COc2ccccc2O1 (stereo not drawn)	nt	nt	0.706	nt	nt	nt	nt	nt	nt
CN(Cc1ccco1)Cc1ccc(O)c2ncccc12	2.9	nt	0.676	nt	1.8	-5.4	nt	nt	nt
COc1ccc2cc(C(=O)N/N=C/c3sc4ccccc4c3O)ccc2c1	9.8	-6.4	nt	23.0*	12.0*	-5.2	13.6*	18.0	18.8
Cc1c(C(=O)NNC(=O)c2ccccc2O)oc2ccccc12	nt	nt	nt	12.9*	nt	nt	6.3	8.1	7.9
O=C(NNc1cc(Cl)ccc1Cl)c1cccs1	4.5	-0.9	0.658	53.8*	1.0	-8.5	0.8	-0.1	4.3
COc1ccc(CC(N)=NOC(=O)Cc2ccccc2)cc1OC	nt	nt	0.695	nt	nt	nt	nt	nt	nt
O=C(C=Cc1ccccc1)c1cc(Br)ccc1O	nt	nt	0.642	1.9	nt	1.3	nt	nt	nt
CC(C)NC(=O)c1cc(-c2cccs2)nc2ccccc12	3.7	-31.5	0.643	-1.5	-2.0	-0.2	nt	nt	nt

High-throughput results from PubChem BioAssay.
